Test results reported in PubChem BioAssay.
Values joined by “and” are separate entries in the source; they are usually repeats but may differ in a detail not shown here. Equal entries are not always repeated. Active and inactive are the calls of the source.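 How the source made its calls, unless noted: active means compounds whose cell count with miR-34 switched on is under 0.7 times the count with it off; inactive means the rest.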

Key:
[1] = viability loss with induced miR-34 in A549 – imaging, A549 dox-inducible miR-34, nuclei and caspase counts, primary screen (AID 1347080); settings: A549 miR-34 inducible, Hoechst nuclei count, 48 h
[2] = MELAS cybrid and Rieske KO viability enhancers – cell-based, MELAS cybrids, Rieske KO mouse fibroblasts, CellTiter-Glo, primary screen (AID 1508586;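 active means mean z-score across replicates of 1.96 or higher in either the MELAS or the Rieske mutant cell line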;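 further: z relative to plate mean and SD of compound and empty wells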); settings: low glucose
[3] = stronger effect = lower value, cell number ratio, induced over uninduced
[4] = measured here: relative caspase fold change +Dox/-Dox
[5] = measured here: total cells with miR-34 induction, stronger effect = lower value
[6] = measured here: total cells without miR-34 induction
[7] = MELAS cybrid survival, CellTiter-Glo 48 h, stronger effect = higher value
[8] = Rieske KO mouse fibroblast survival, CellTiter-Glo 72 h
Further: test concentration not given here.

C=CCc1ccc(O)c(-c2cc(CC=C)ccc2O)c1
fold change [1, 3]: 0.923 (inactive) | fold change [1, 4]: 0.657 | cell count [1, 5]: 7490 | cell count [1, 6]: 8120 | z-score [2, 7]: 0.173 (inactive) | z-score [2, 8]: -0.0672

O=C(C=Cc1ccc(O)cc1)c1ccc(O)cc1O
fold change [1, 3]: 0.99 (inactive) | fold change [1, 4]: 0.784 | cell count [1, 5]: 8890 | cell count [1, 6]: 8980 | z-score [2, 7]: -0.337 (inactive) | z-score [2, 8]: 0.414

C=C1C(=CC=C2CCC[C@@]3(C)[C@H]2CC[C@H]3C(C)C=CC(C)C(C)C)CC(O)CC1O (stereo not given in full)
fold change [1, 3]: 0.932 (inactive) | fold change [1, 4]: 0.78 | cell count [1, 5]: 7360 | cell count [1, 6]: 7890 | z-score [2, 7]: -0.45 (inactive) | z-score [2, 8]: 1.18

CC(=CC(=O)Nc1ccccc1C(=O)O)c1ccc2ccccc2c1
fold change [1, 3]: 0.983 (inactive) | fold change [1, 4]: 1.42 | cell count [1, 5]: 7300 | cell count [1, 6]: 7430 | z-score [2, 7]: -0.436 (inactive) | z-score [2, 8]: 0.934

Cc1cc2c(C(=O)NCC(C)c3ccccc3)c(O)c(O)cc2c(O)c1-c1c(C)cc2c(C(=O)NCC(C)c3ccccc3)c(O)c(O)cc2c1O (stereo not given)
fold change [1, 3]: 1.07 (inactive) | fold change [1, 4]: 0.503 | cell count [1, 5]: 2050 | cell count [1, 6]: 1910 | z-score [2, 7]: -0.836 (inactive) | z-score [2, 8]: -6.52

CC(OC1OCCN(Cc2n[nH]c(=O)[nH]2)C1c1ccc(F)cc1)c1cc(C(F)(F)F)cc(C(F)(F)F)c1 (stereo not given)
fold change [1, 3]: 0.911 (inactive) | fold change [1, 4]: 3.19 | cell count [1, 5]: 7240 | cell count [1, 6]: 7950 | z-score [2, 7]: 1.33 (inactive) | z-score [2, 8]: -2.44

CC(=O)Nc1cccc2c1c(Sc1ccc(Cl)cc1)c(C)n2CC(=O)O
fold change [1, 3]: 0.864 (inactive) | fold change [1, 4]: 0.281 | cell count [1, 5]: 7890 | cell count [1, 6]: 9130 | z-score [2, 7]: -0.287 (inactive) | z-score [2, 8]: -2.23

CCc1ccc(C=C2SC(=S)NC2=O)cc1
fold change [1, 3]: 0.911 (inactive) | fold change [1, 4]: 0.424 | cell count [1, 5]: 7750 | cell count [1, 6]: 8500 | z-score [2, 7]: -0.119 (inactive) | z-score [2, 8]: 0.267

C=C1CCC(O)CC1=CC=C1CCC[C@]2(C)C(C(C)C=CC(C)C(C)C)CC[C@@H]12 (stereo not given in full)
fold change [1, 3]: 0.949 (inactive) | fold change [1, 4]: 0.581 | cell count [1, 5]: 7890 | cell count [1, 6]: 8320 | z-score [2, 7]: -0.149 (inactive) | z-score [2, 8]: -0.174

Cc1cnc(NC(=O)Nc2cc(Br)c(C)cc2OCC2CNCCO2)cn1 (stereo not given)
fold change [1, 3]: 1.11 (inactive) | fold change [1, 4]: 0.742 | cell count [1, 5]: 1910 | cell count [1, 6]: 1730 | z-score [2, 7]: 0.916 (inactive) | z-score [2, 8]: -0.0359

CCC(C)C(=O)OC1CC(O)C=C2C=CC(C)C(CCC(O)CC(O)CC(=O)O)[C@H]21 (stereo not given in full)
fold change [1, 3]: 0.937 (inactive) | fold change [1, 4]: 0.958 | cell count [1, 5]: 7720 | cell count [1, 6]: 8230 | z-score [2, 7]: 0.0242 (inactive) | z-score [2, 8]: -0.0533

CN(C)C(=O)C(O)C(Cc1ccccc1)NC(=O)c1cc2cc(Cl)ccc2[nH]1 (stereo not given)
fold change [1, 3]: 0.959 (inactive) | fold change [1, 4]: 0.88 | cell count [1, 5]: 8860 | cell count [1, 6]: 9230 | z-score [2, 7]: -0.337 (inactive) | z-score [2, 8]: 0.715

CN(C)CCCCC(=O)Nc1ccc(NC(=S)NC(=O)c2ccc(C(C)(C)C)cc2)cc1
fold change [1, 3]: 1.13 (inactive) and 1.1 (inactive) | fold change [1, 4]: 0.871 and 0.667 | cell count [1, 5]: 4160 and 3360 | cell count [1, 6]: 3670 and 3070 | z-score [2, 7]: 0.0334 (inactive) | z-score [2, 8]: -0.0265

CCN(CC)C(=O)C(C#N)=Cc1cc(O)c(O)c([N+](=O)[O-])c1
fold change [1, 3]: 1.2 (inactive) | fold change [1, 4]: 1.41 | cell count [1, 5]: 8600 | cell count [1, 6]: 7190 | z-score [2, 7]: -0.263 (inactive) | z-score [2, 8]: -0.169

Cc1cc(OCCCS(C)(=O)=O)cc(C)c1-c1cccc(COc2ccc3c(c2)OCC3CC(=O)O)c1 (stereo not given)
fold change [1, 3]: 0.928 (inactive) | fold change [1, 4]: 0.766 | cell count [1, 5]: 7480 | cell count [1, 6]: 8070 | z-score [2, 7]: -0.428 (inactive) | z-score [2, 8]: 0.0224

COc1cc(-c2ncn(C=CC(=O)OC(C)C)n2)cc(C(F)(F)F)c1
fold change [1, 3]: 0.884 (inactive) | fold change [1, 4]: 0.634 | cell count [1, 5]: 2040 | cell count [1, 6]: 2310 | z-score [2, 7]: -0.00249 (inactive) | z-score [2, 8]: -7.09

OC(c1cc(C(F)(F)F)nc2c(C(F)(F)F)cccc12)[C@H]1CCCCN1 (stereo not given in full)
fold change [1, 3]: 0.875 (inactive) | fold change [1, 4]: 0.688 | cell count [1, 5]: 5320 | cell count [1, 6]: 6090 | z-score [2, 7]: 0.101 (inactive) | z-score [2, 8]: -0.0437

COc1cc(F)c(F)c(Nc2ccc(I)cc2F)c1NS(=O)(=O)C1(CC(O)CO)CC1 (stereo not given)
fold change [1, 3]: 0.923 (inactive) | fold change [1, 4]: 0.76 | cell count [1, 5]: 2970 | cell count [1, 6]: 3220 | z-score [2, 7]: -0.764 (inactive) | z-score [2, 8]: -0.645

O=C(Nc1ccccc1Br)NC1CCN(c2ccc(C(F)(F)F)cn2)C1 (stereo not given)
fold change [1, 3]: 0.944 (inactive) | fold change [1, 4]: 0.559 | cell count [1, 5]: 9350 | cell count [1, 6]: 9910 | z-score [2, 7]: -0.215 (inactive) | z-score [2, 8]: 0.944

CNC(=O)C(c1ccccc1)N1CCc2cc(OC)c(OC)cc2C1CCc1ccc(C(F)(F)F)cc1 (stereo not given)
fold change [1, 3]: 1.06 (inactive) | fold change [1, 4]: 0.482 | cell count [1, 5]: 6530 | cell count [1, 6]: 6180 | z-score [2, 7]: -0.149 (inactive) | z-score [2, 8]: 0.101
